Inconclusive results are not listed. A number with no mark means an inactive call. The source made the active and inactive calls. Calls follow the shape of the dose curve; as a rule, active = well fitted cell-killing curve with a large enough effect; inconclusive = small, poorly fitted or top-dose-only effect, or effect the other way; inactive = no such curve, though single readings can be large or run the other way.

Results on four molecules are retold here after PubChem BioAssay (NCATS).
Potency is read from the fitted curve at half-maximal effect.

A short description of this test: Viability qHTS for spleen associated tyrosine kinase inhibitor (SYKi) naive MV4-11 cells (AID 1963823). Also: nearly all actives have a fitted effect of over 40% in size. Conditions: MV4-11 AML viability, CellTiter-Glo luminescence, 72 h; series mostly up to 45 µM; viability (% of control): at the top concentration. The method in brief: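 CellTiter-Glo luminescence, 10 min room-temperature incubation, gave viability. Cells: naive MV4-11 (500/well), treated 72 hr at 37 C, 5% CO2.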
For `O=C1[C@H](O[C@@H]2O[C@H](CO)[C@@H](O)[C@H](O)[C@H]2O)Oc2ccccc2N1O`, the “viability (% of control)” value is 72.3%.

As to `C/C1=C\CC[C@]2(C)O[C@H]2C(=O)c2c(C)coc2C1`, the “viability (% of control)” value was 42.6%.

For the molecule `C[C@H]1CC(=O)C2=C(C1)C(O)C(O)[C@@]1(O)[C@H]2C(=O)c2cccc(O)c2[C@@H]1O` (some centres undefined), the “viability (% of control)” value is 65.5%.

Turning to `C/C=C/C=C/C=C/C(=O)OC1C=C2C(O)OC(=O)[C@]2(O)[C@@]2(C)CCCC(C)(C)[C@H]12` (some centres undefined), the Potency was 6.32 µM (active).
